Assay results reported in PubChem BioAssay (NCATS).
Values joined by “and” are separate entries in the source; they are usually repeats but may differ in a detail not shown here. Identical values can stand only once. Inconclusive results are not listed. A call without a number means that no potency is given here. Unmarked numbers belong to inactive results. Active and inactive are the calls of the source. The call rests on the fitted dose curve; in most records, active means well fitted curve in the direction sought with a large enough effect; inconclusive means small, poorly fitted or top-dose-only effect, or another doubt; inactive means no such curve, though single readings can be large; an effect the other way counts as inactive or inconclusive.

Legend:
[1] = target: Cytochrome P450 3A7 (Homo sapiens) (UniProt P24462); assay: Cytochrome P450 family 3 subfamily A member 7 (CYP3A7) small molecule antagonists: luciferase biochemical qHTS assay (AID 1963596); further: nearly all actives have a fitted effect of over 40% in size
Chain of Cytochrome P450 3A7 (Homo sapiens) (P24462 whole entry, looked up): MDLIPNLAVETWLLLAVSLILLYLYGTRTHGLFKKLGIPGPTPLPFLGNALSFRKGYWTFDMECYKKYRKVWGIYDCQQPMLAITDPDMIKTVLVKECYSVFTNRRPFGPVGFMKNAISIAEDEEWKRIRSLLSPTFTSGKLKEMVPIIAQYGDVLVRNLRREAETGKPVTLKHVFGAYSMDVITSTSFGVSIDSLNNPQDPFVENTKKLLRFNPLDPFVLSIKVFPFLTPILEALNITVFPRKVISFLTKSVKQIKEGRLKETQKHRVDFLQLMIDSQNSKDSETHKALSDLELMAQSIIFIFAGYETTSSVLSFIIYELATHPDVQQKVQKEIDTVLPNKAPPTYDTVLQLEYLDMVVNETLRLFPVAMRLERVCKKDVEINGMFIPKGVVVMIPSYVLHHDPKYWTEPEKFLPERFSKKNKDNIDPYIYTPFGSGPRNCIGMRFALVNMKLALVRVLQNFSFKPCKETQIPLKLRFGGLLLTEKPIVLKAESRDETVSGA
Procedure, shortened: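 Enzyme-substrate mix + cpd (DMSO), 10 min RT; + NADPH regen system, 1 h RT; + luciferin detection reagent, 20 min RT; luminescence read. Proluciferin substrate, P450-Glo format, 1536-well qHTS.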

[2] = Viability qHTS for spleen associated tyrosine kinase inhibitor (SYKi) naive MV4-11 cells (AID 1963823); further: nearly all actives have a fitted effect of over 40% in size; further: potency means the concentration at half of the fitted maximal effect
Procedure, shortened: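 SYKi-naive MV4-11 AML cells, 500 per well, were exposed to library compounds for 72 hr at 37 C, 5% CO2. Viability was then read by CellTiter-Glo luminescence after 10 min at room temperature.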

[3] = Viability qHTS for spleen associated tyrosine kinase inhibitor (SYKi) drug resistant MV4-11 cells (AID 1963824); further: nearly all actives have a fitted effect of over 35% in size; further: potency means the concentration at half of the fitted maximal effect
Procedure, shortened: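 SYK inhibitor-resistant MV4-11 AML cells, 500 per well, added to predispensed compounds and incubated 72 hr at 37 C, 5% CO2. Viability measured by CellTiter-Glo luminescence after 10 min at room temperature.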

[4] = Quantitative highthroughput screen to assess conditional lethalithy of NOMO1 cells grown in RPMI1640 with untreated serum (RPMI+s) (AID 1963876); further: nearly all actives have a fitted effect of over 35% in size; further: potency means the concentration at half of the fitted maximal effect
Procedure, shortened: (§1)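 Each medium arm—HPLM with 10% dialyzed FBS, or RPMI1640 with 5 mM glucose and 10% untreated or dialyzed FBS—was screened against an 11-point, 3-fold compound titration for 48 h at 37 °C, with CellTiter-Glo luminescence as endpoint.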

[5] = Quantitative highthroughput screen to assess conditional lethalithy of NOMO1 cells grown in RPMI1640 with dialyzed fetal bovine serum (RPMI+ds) (AID 1963877); further: nearly all actives have a fitted effect of over 30% in size; further: potency means the concentration at half of the fitted maximal effect; on Viability: series mostly up to about 46 µM
Procedure, shortened: as §1

[6] = Quantitative highthroughput screen to assess conditional lethalithy of NOMO1 cells grown in Human Plasma-Like Medium with dialyzed fetal bovine serum (HPLM+ds) (AID 1963878); further: nearly all actives have a fitted effect of over 35% in size; further: potency means the concentration at half of the fitted maximal effect
Procedure, shortened: as §1

[7] = Quantitative highthroughput screen to assess conditional lethalithy of P12 Ichikawa cells grown in Human Plasma-Like Medium with dialyzed fetal bovine serum (HPLM+ds) (AID 1963879); settings: Potency: viability; further: nearly all actives have a fitted effect of over 35% in size; further: potency means the concentration at half of the fitted maximal effect; on Viability: series mostly up to about 46 µM
Procedure, shortened: as §1

[8] = Quantitative highthroughput screen to assess conditional lethalithy of P12 Ichikawa cells grown in RPMI1640 with dialyzed fetal bovine serum (RPMI+ds) (AID 1963880); settings: Potency: P12-Ichikawa viability; further: nearly all actives have a fitted effect of over 35% in size; further: potency means the concentration at half of the fitted maximal effect
Procedure, shortened: as §1

[9] = Quantitative highthroughput screen to assess conditional lethalithy of SEM cells grown in Human Plasma-Like Medium with dialyzed fetal bovine serum (HPLM+ds) (AID 1963882); further: nearly all actives have a fitted effect of over 35% in size; further: potency means the concentration at half of the fitted maximal effect; on Viability: series mostly up to about 46 µM
Procedure, shortened: as §1

[10] = Quantitative highthroughput screen to assess conditional lethalithy of SEM cells grown in RPMI1640 with unreated serum (RPMI+s) (AID 1963883); further: nearly all actives have a fitted effect of over 35% in size; further: potency means the concentration at half of the fitted maximal effect
Procedure, shortened: as §1

[11] = Quantitative highthroughput screen to assess conditional lethalithy of SEM cells grown in RPMI1640 with dialyzed fetal bovine serum (RPMI+ds) (AID 1963884); further: nearly all actives have a fitted effect of over 35% in size; further: potency means the concentration at half of the fitted maximal effect; on Viability: series mostly up to about 46 µM
Procedure, shortened: as §1

[12] = Cellular viability qHTS for adrenocortical cancer (ACC) cell line SW-13 (AID 1963989); settings: SW-13 ACC cells viability, CellTiter-Glo, 48 h; activity (max response): stronger effect = lower value;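 further: cells grown in serum-free medium with ITS supplement; nearly all actives have a fitted effect of over 65% in size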
Procedure, shortened: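 Viability was read as CellTiter-Glo luminescence after 48 h compound treatment (up to 46 uM final) of SW-13 cells grown serum-free; titration curves were fit with a four-parameter logistic model to give IC50 and efficacy.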

[13] = Cellular viability qHTS for adrenocortical cancer (ACC) cell line NCI-H295R (AID 1963990); further: nearly all actives have a fitted effect of over 60% in size
Procedure, shortened: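 CellTiter-Glo ATP luminescence, read 48 h after compound addition, measured viability of NCI-H295R adrenocortical cells grown serum-free with ITS. Final concentrations spanned up to 46 uM. Data normalized to DMSO and doxorubicin, fitted for IC50 and maximal response.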

[14] = Quantitative highthroughput screen to assess conditional lethalithy of P12 Ichikawa cells grown in RPMI1640 with untreated serum (RPMI+s) (AID 1963881); settings: Potency: viability; further: nearly all actives have a fitted effect of over 35% in size; further: potency means the concentration at half of the fitted maximal effect; on Viability: series mostly up to about 46 µM
Procedure, shortened: as §1

Compound | Potency [1] | Potency [2] | Potency [3] | Potency [4] | Potency [5] | Potency [6] | Potency [7] | Potency [8] | Potency [9] | Potency [10] | Potency [11] | activity (max response) [12] | Potency [13] | Potency [14]
O=C(O)c1cc(=O)c2c(OCC(O)COc3cccc4oc(C(=O)O)cc(=O)c34)cccc2o1 | inactive | inactive | inactive | inactive | inactive | inactive | inactive | inactive | inactive | inactive | inactive | 10.3% and -0.0262% | inactive | –
C1COC(NC(C2CC2)C2CC2)=N1 | inactive | inactive | inactive | inactive | inactive | – | – | – | – | – | – | 14.7% and 0.392% | inactive | inactive
Nc1nc(F)nc2c1ncn2[C@@H]1O[C@H](CO)[C@@H](O)[C@@H]1O | inactive | 10.5 µM (active) and 16.8 µM (active) and 14.6 µM (active) | 13.2 µM (active) and 14.6 µM (active) | 469 nM (active) | – | 418 nM (active) | 469 nM (active) | 372 nM (active) | 93.5 nM (active) | 105 nM (active) | 74.3 nM (active) | – | – | 526 nM (active)
COc1cc(OC)c(C(=O)CCCN2CCCC2)c(OC)c1 | inactive | inactive | inactive | inactive | inactive | – | – | inactive | inactive | inactive | inactive | 9.88% and 2.45% | inactive | inactive
NC(=O)c1cccnc1 | inactive | inactive | inactive | inactive | inactive | inactive | – | inactive | 16600 nM (active) | – | – | -8.19% and 2.22% | inactive | inactive
O=c1[nH]cnc2[nH]ncc12 | inactive | inactive | inactive | inactive | inactive | – | – | inactive | – | inactive | – | 1.44% and -3.08% | inactive | inactive
Cc1cn([C@H]2C[C@H](N=[N+]=[N-])[C@@H](CO)O2)c(=O)[nH]c1=O | inactive | inactive | inactive | 1320 nM (active) | 1870 nM (active) | – | 10500 nM (active) | – | – | inactive | – | -7.12% | inactive | –
Cc1nnc(NS(=O)(=O)c2ccc(N)cc2)s1 | inactive | inactive | inactive | 9350 nM (active) | 5260 nM (active) | – | 7430 nM (active) | 13200 nM (active) | inactive | 9350 nM (active) | inactive | -2.08% and -2.89% | inactive | 8330 nM (active)
COc1c(N2CCNC(C)C2)c(F)cc2c(=O)c(C(=O)O)cn(C3CC3)c12 (configuration not stated) | inactive | 18.6 µM (active) | 14.8 µM (active) | inactive | inactive | inactive | – | – | 743 nM (active) | – | 662 nM (active) | -4.21% and 1.72% | inactive | inactive
C[N+](C)(C)CC(=O)O | inactive | inactive | inactive | inactive | inactive | – | – | inactive | – | inactive | inactive | -6.24% and 7.87% | inactive | inactive
O=C(O)c1cn(-c2ccc(F)cc2)c2cc(N3CCNCC3)c(F)cc2c1=O | inactive | inactive | inactive | inactive | inactive | – | inactive | inactive | inactive | inactive | inactive | -4.38% and 8.16% | inactive | inactive
